20 molecules from PubChem BioAssay AID2570 (National Center for Advancing Translational Sciences (NCATS), 2010) can be followed below.

Inconclusive results are not listed. Activity calls are given as the source filed them. Calls come from the whole dose curve; as a rule, active = well fitted curve in the direction sought with a large enough effect; inconclusive = small, poorly fitted or top-dose-only effect, or another doubt; inactive = no such curve, though single readings can be large or run the other way.

Chain of Vasopressin V1b receptor (Homo sapiens) (P47901 whole entry, looked up): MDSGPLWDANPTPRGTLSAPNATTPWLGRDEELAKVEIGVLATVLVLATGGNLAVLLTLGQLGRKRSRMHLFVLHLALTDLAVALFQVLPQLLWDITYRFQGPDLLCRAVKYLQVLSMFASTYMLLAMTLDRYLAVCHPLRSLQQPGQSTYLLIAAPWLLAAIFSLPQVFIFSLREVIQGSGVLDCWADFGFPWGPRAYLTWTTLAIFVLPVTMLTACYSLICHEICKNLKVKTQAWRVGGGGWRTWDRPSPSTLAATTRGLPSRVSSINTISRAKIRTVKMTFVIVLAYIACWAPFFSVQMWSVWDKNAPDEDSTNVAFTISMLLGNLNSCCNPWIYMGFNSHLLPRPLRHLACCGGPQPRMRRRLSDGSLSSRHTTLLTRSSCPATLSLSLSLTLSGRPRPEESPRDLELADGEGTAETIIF

This assay addresses Vasopressin V1b receptor (Homo sapiens) (UniProt P47901). Briefly: Counterscreen Concentration-Response Assay for Antagonists of the Neuropeptide S Receptor: Vasopressin Receptor Calcium Signal Transduction. Particulars: CHO-AVPR1B, vasopressin-stimulated calcium fluorescence, FDSS. The essentials: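 CHO cells stably expressing human AVPR1B, calcium-dye loaded, were given compound, then stimulated with 60 nM vasopressin in HBSS/0.1% BSA. Peak kinetic fluorescence was normalized to DMSO and no-signal controls; AC50 from Hill fits.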
On to `COc1ccc(C2c3c(ncn(CCCc4ccccc4)c3=N)Oc3ccc4ccccc4c32)cc1OC` (stereo not given), for which the max response was 11.1% (inactive).

Consider `N=c1c2c(ccn1CCCCc1ccccc1)Oc1ccc3ccccc3c1C2c1ccccc1` (stereo not given), for which the max response is 19.5% (inactive). For `COc1cccc(C2c3c(ncn(-c4cccc(F)c4)c3=N)Oc3ccc4ccccc4c32)c1` (stereo not given), the max response is -14.9% (inactive). Regarding `COc1cccc(C2c3c(ncn(-c4ccc(C#N)cc4)c3=N)Oc3ccc4ccccc4c32)c1` (stereo not given), the max response is -46.5% (inactive). With `COc1ccc(C2c3c(ncn(CCN4CCOCC4)c3=N)Oc3ccc4ccccc4c32)cc1OC` (stereo not given), the max response was -15.6% (inactive). As to `COc1ccc(C2c3c(N)nc(Cc4ccccc4)nc3Oc3ccc4ccccc4c32)cc1OC` (stereo not given), the max response was -15.7% (inactive).

On to `CC(C)(C)OC(=O)Nc1ncnc2c1C(c1ccccc1)c1c(ccc3ccccc13)O2` (stereo not given), for which the max response was 14.3% (inactive). `COc1ccc(C2c3c(nc(CCc4ccccc4)[nH]c3=O)Oc3ccc4ccccc4c32)cc1OC` (stereo not given): the max response is 1.09% (inactive). For the molecule `O=C(NCc1ccccc1)Nc1ncnc2c1C(c1ccccc1)c1c(ccc3ccccc13)O2` (stereo not given), the max response is -5.16% (inactive).

In the case of `Cc1c(P(=S)(c2ccccc2)c2ccccc2)c2ccccc2n1Cc1ccccc1`, the max response is 0.753% (inactive). With `COc1ccc(C2c3c(N)nc(CCc4ccccc4)nc3Oc3ccc4ccccc4c32)cc1OC` (stereo not given), the max response was -20.6% (inactive). As for `N#CC1=C(NC=NCc2ccccc2)Oc2ccc3ccccc3c2C1c1ccccc1` (stereo not given), the figure is -19% (inactive). For `O=C(c1ccccc1)N(C(=O)c1ccccc1)c1ncnc2c1C(c1ccccc1)c1c(ccc3ccccc13)O2` (stereo not given), the max response is 12.9% (inactive). Regarding `COc1ccc(-n2cnc3c(c2=N)C(c2cccc(OC)c2)c2c(ccc4ccccc24)O3)cc1` (stereo not given), the max response was -14.1% (inactive). With `COc1cccc(C2c3c(ncn(-c4ccccc4OC)c3=N)Oc3ccc4ccccc4c32)c1` (stereo not given), the max response is -19.5% (inactive).

For `O=C(Cc1ccccc1)Nc1ncnc2c1C(c1ccccc1)c1c(ccc3ccccc13)O2` (stereo not given), the max response was 7.19% (inactive). `O=C(Nc1ncnc2c1C(c1ccccc1)c1c(ccc3ccccc13)O2)c1ccccc1` (stereo not given): the max response is 8.3% (inactive).

Turning to `COc1ccc(C2c3c(nc(CCCc4ccccc4)[nH]c3=O)Oc3ccc4ccccc4c32)cc1OC` (stereo not given), the max response was 12% (inactive). As to `COc1cccc(C2c3c(ncn(-c4ccccc4)c3=N)Oc3ccc4ccccc4c32)c1OC` (stereo not given), the max response was -5.77% (inactive). As for `COc1ccc(C2c3c(n(CCCc4ccccc4)cnc3=N)Oc3ccc4ccccc4c32)cc1OC` (stereo not given), the figure is -23.2% (inactive).
